Potency and outcome data for 7 compounds are collected here from PubChem BioAssay (Tox21).

Records with an inconclusive call do not appear. Active and inactive are the calls of the source. Unless noted, calls come from the whole dose curve; as a rule, active = well fitted curve in the direction sought with a large enough effect in the repeat runs; inconclusive = weak or mixed curves; inactive = no such curve, though single readings can be large; an effect the other way counts as inactive or inconclusive.

Experiment [1] in a line: qHTS assay for small molecules that induce genotoxicity in human embryonic kidney cells expressing luciferase-tagged ATAD5 (AID 651632). Note: nearly all actives have a fitted effect of over 15% in size. An outline of the steps: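 Concentration-response screen for ATAD5 upregulation in HEK293T luciferase reporter cells; 16 hr treatment at 37C, then luminescence after 30 min with Amplite at room temperature.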
For orientation: qHTS replaces the single test concentration by a dilution series.

Experiment [2] can be described thus: qHTS assay for small molecule agonists of the p53 signaling pathway - cell viability (AID 651633; calls by dose curve; note: nearly all actives have a fitted effect of over 30% in size; note: potency is the fitted concentration of half-maximal effect). A digest of the protocol: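 p53RE-bla cells, seeded at 4,000 per well and rested 5 h at 37 C/5% CO2, received compounds in DMSO for 16 h at 37 C. CellTiter-Glo was then added, and luminescence was read after 30 min at room temperature to gauge cytotoxicity.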
The nature of experiment [3]: qHTS assay for small molecule disruptors of the mitochondrial membrane potential - cell viability (AID 720634; calls by dose curve;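 note: human HepG2 liver cancer cells; series mostly up to about 83 µM; nearly all actives have a fitted effect of over 20% in size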). An outline of the steps: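 In this qHTS format, HepG2 cells plated overnight were pinned with compound, incubated 1 hr, and assayed for ATP luminescence with CellTiter-Glo after m-MPI dye addition.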
The nature of experiment [4]: qHTS assay to test for compound auto fluorescence at 535 nm (green) in HepG2 cells (AID 720675).
A short description of experiment [5]: qHTS assay to test for compound auto fluorescence at 460 nm (blue) in HEK293 cells (AID 720678). An outline of the steps: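 HEK293 cells (2,000/well, medium with 10% dialyzed FBS) attached 4-5 hr, then exposed to compound overnight at 37C, 5% CO2. Blue fluorescence read at 405/460 nm, with triamterene as reference fluorophore.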
Experiment [6] can be described thus: qHTS assay to test for compound auto fluorescence at 590 nm (red) in HEK293 cells (AID 720679). An outline of the steps: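 HEK293 cells (2,000/well, 10% dialyzed FBS) attached 4-5 hr, then dosed with compound or DMSO and incubated overnight at 37C, 5% CO2. Red fluorescence read at 540/590 nm, Rose Bengal sodium as reference fluorophore.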
Experiment [7] in a line: qHTS assay to test for compound auto fluorescence at 460 nm (blue) in HEK293 cell free culture (AID 720681). A digest of the protocol: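 Test compounds were pinned into cell-free culture medium (DMEM with 10% FBS) and fluorescence was read directly at Ex/Em 405/460 nm. Signals were expressed as fluorescence equivalents of triamterene, with DMSO vehicle as control.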
Experiment [8] is described as follows: qHTS assay to test for compound auto fluorescence at 535 nm (green) in HEK293 cell free culture (AID 720682). A digest of the protocol:
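Compounds were pin-transferred into cell-free DMEM with 10% FBS, and green fluorescence was read at excitation 485 nm and emission 535 nm. Intensities were expressed as fluorescein-equivalent values.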

Experiment [9] is described as follows: qHTS assay to test for compound auto fluorescence at 590 nm (red) in HepG2 cell free culture (AID 720684). A digest of the protocol: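 Readout: intrinsic compound fluorescence at 590 nm emission after 540 nm excitation, scaled to Rose Bengal sodium. Matrix was cell-free MEM with 10% FBS; DMSO vehicle wells served as control.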
Experiment [10] can be described thus: qHTS assay to test for compound auto fluorescence at 460 nm (blue) in HepG2 cell free culture (AID 720685). A digest of the protocol: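 Cell-free plates of MEM plus 10% FBS received 23 nL compound or DMSO vehicle; blue-channel (405/460 nm) intensity scored against triamterene as reference fluorophore.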
Experiment [11] can be described thus: qHTS assay to test for compound auto fluorescence at 535 nm (green) in HepG2 cell free culture (AID 720686).
Experiment [12] in a line: qHTS assay to test for compound auto fluorescence at 460 nm (blue) in HepG2 cells (AID 720687). A digest of the protocol:
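Cells (2,000/well in MEM with 10% FBS) attached overnight at 37 C, then were exposed to compound or DMSO for 1 hr at 37 C, 5% CO2. Fluorescence read at Ex/Em 405/460 nm, expressed as triamterene-equivalent signal.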

Experiment [13] can be described thus: qHTS assay for identifying genotoxic compounds that show differential cytotoxicity against isogenic chicken DT40 cell lines with known DNA damage response pathways - wild type cell line (AID 743012). Note: nearly all actives have a fitted effect of over 60% in size. Note: potency is the fitted concentration of half-maximal effect. An outline of the steps: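 Endpoint: CellTiter-Glo luminescence, 30 min RT. Cells: wild type DT40, 300/well. Exposure: compounds in DMSO, 40 h, 37 C/5% CO2, after ~0.5 h pre-incubation.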

Experiment [14] is described as follows: qHTS assay for identifying genotoxic compounds that show differential cytotoxicity against isogenic chicken DT40 cell lines with known DNA damage response pathways - Rad54/Ku70 mutant cell line (AID 743015). Note: nearly all actives have a fitted effect of over 60% in size. Note: potency is the fitted concentration of half-maximal effect.
Experiment [15] in a line: qHTS assay to identify small molecule antagonists of the androgen receptor (AR) signaling pathway - cell viability counter screen (AID 743033; note: nearly all actives have a fitted effect of over 45% in size; note: potency is the fitted concentration of half-maximal effect).
Experiment [16] can be described thus: qHTS assay to identify small molecule antagonists of the androgen receptor (AR) signaling pathway using the MDA cell line - cell viability counter screen (AID 743041; note: nearly all actives have a fitted effect of over 45% in size). A digest of the protocol: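 qHTS viability read-out; MDA-kb2 AR-luc; R1881-stimulated; 16 h exposure at 37C, 0% CO2; CellTiter-Fluor, 30 min; fluorescence intensity.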
Experiment [17] has as its target Aryl hydrocarbon receptor (Homo sapiens) (UniProt P35869). The experiment can be described thus: qHTS assay to identify small molecule that activate the aryl hydrocarbon receptor (AhR) signaling pathway (AID 743085). Note: nearly all actives have a fitted effect of over 15% in size. Note: potency is the fitted concentration of half-maximal effect. An outline of the steps: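 Luminescence (ONE-Glo) from a dioxin-responsive-element luciferase reporter in HG2L7.5c1 HepG2 cells after 24 hr compound exposure at 37C; viability measured by CellTiter-Fluor fluorescence beforehand.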

The target of experiment [18] is Aromatase (Homo sapiens) (UniProt P11511). The experiment can be described thus: qHTS assay to identify aromatase inhibitors (AID 743083). Note: series mostly up to about 70 µM; nearly all actives have a fitted effect of over 55% in size.
Chain of Aromatase (Homo sapiens) (P11511 whole entry, looked up): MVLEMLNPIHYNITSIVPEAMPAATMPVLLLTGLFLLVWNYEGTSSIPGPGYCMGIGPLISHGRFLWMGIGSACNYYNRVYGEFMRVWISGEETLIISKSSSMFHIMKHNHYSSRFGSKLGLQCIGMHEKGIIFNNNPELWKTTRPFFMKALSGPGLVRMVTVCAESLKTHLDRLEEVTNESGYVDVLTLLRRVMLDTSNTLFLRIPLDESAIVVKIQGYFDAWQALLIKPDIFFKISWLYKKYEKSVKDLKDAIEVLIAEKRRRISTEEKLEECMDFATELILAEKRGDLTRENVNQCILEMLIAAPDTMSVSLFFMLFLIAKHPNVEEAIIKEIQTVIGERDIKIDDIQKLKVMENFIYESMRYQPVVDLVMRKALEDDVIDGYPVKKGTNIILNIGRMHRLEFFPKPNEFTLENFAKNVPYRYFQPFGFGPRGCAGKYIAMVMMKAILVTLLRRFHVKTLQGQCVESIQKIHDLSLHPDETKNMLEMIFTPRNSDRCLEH
Experiment [19] can be described thus: qHTS assay to identify aromatase inhibitors - cell viability counter screen (AID 743084).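 Note: cells stimulated with testosterone during compound exposure; nearly all actives have a fitted effect of over 55% in size.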
Experiment [20] is described as follows: qHTS assay to identify small molecule antagonists of the estrogen receptor alpha (ER-alpha) signaling pathway - cell viability counter screen (AID 743074; calls by dose curve;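 note: HEK293 cells carrying ER-alpha-UAS-bla reporter stimulated with 17beta-estradiol; nearly all actives have a fitted effect of over 45% in size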).

Chain of Aryl hydrocarbon receptor (Homo sapiens) (P35869 whole entry, looked up): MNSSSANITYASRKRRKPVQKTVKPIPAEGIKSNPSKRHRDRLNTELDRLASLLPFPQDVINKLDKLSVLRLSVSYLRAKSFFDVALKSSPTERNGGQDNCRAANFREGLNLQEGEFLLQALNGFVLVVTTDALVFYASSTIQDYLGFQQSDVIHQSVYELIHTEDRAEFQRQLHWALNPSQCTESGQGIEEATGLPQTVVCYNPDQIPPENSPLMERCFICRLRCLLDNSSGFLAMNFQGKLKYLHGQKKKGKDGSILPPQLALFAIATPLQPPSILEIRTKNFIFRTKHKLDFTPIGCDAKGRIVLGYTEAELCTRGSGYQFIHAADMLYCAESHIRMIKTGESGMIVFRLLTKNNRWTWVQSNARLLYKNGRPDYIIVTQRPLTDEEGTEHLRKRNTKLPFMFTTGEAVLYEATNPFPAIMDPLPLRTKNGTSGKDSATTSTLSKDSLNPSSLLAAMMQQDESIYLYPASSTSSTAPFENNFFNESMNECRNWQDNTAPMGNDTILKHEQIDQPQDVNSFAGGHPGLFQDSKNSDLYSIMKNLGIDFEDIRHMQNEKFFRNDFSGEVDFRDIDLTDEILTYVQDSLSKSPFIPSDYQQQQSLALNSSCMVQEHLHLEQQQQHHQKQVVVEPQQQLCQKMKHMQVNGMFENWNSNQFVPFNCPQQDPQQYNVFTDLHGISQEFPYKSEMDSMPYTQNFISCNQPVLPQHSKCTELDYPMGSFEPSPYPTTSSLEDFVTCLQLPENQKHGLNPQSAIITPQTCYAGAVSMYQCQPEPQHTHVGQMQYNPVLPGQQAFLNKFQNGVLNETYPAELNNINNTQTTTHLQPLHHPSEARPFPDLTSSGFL

Consider `F/C(COc1ccc2c(c1)[nH]c1ccccc12)=C1/CN2CCC1CC2`, for which the Potency result in experiment [1], in experiment [2], in experiment [3], in experiment [4], in [5] and in experiment [7] was “inactive” each time. Also, the Potency entry in experiment [8], in experiment [10], in experiment [11], in [12], in experiment [15] and in [16] was “inactive” each time. The compound was called inactive in experiment [6] and in experiment [9]. Besides, the Potency is 5.96 µM (active) in experiment [13], 7.5 µM (active) in [14] and 10.6 µM (active) in [17].
For `CC(=O)O[C@H]1C[C@H](O[C@H]2[C@@H](O)C[C@H](O[C@H]3[C@@H](O)C[C@H](O[C@H]4CC[C@@]5(C)[C@H](CC[C@@H]6[C@@H]5C[C@@H](O)[C@]5(C)[C@@H](C7=CC(=O)OC7)CC[C@]65O)C4)O[C@@H]3C)O[C@@H]2C)O[C@H](C)[C@H]1O[C@@H]1O[C@H](CO)[C@@H](O)[C@H](O)[C@H]1O`, the Potency entry in experiment [1], in experiment [3], in experiment [4], in experiment [5], in experiment [7] and in experiment [8] was “inactive” each time. Moreover, the Potency result in [10], in experiment [11], in [12], in experiment [18] and in [19] was “inactive” in each case. Also, the Potency in experiment [2] is 0.133 µM (active); in [13], 0.75 µM (active); in experiment [14] it was 0.668 µM (active); in experiment [15] it was 0.0756 µM (active). Also, the compound was called inactive in experiment [6] and in experiment [9].
`CC(C)C[C@H](CN)CC(=O)O`: the Potency entry in experiment [1], in [2], in [3], in experiment [4], in [5] and in [7] was “inactive” throughout. Further, the Potency result in experiment [10], in experiment [11], in [12], in experiment [13], in [14] and in experiment [16] was “inactive” each time. For the same compound, the Potency entry in experiment [20], in [18], in [19] and in [17] was “inactive” throughout. For the same compound, the compound was classed as inactive in experiment [6] and in [9].
Consider `CCC1(c2ccccc2)C(=O)NC(=O)N(C)C1=O` (centres undefined), for which the Potency result in [1], in experiment [2], in [3], in [4], in [5] and in [7] was “inactive” in each case. In addition, the Potency entry in experiment [8], in experiment [10], in experiment [11], in experiment [12], in experiment [13] and in experiment [14] was “inactive” throughout. Moreover, the Potency entry in [15], in [16], in [18], in experiment [19] and in experiment [17] was “inactive” throughout. The call in [6] and in experiment [9] was inactive.
As for `OC(c1ccccc1)(c1ccccc1)C1CN2CCC1CC2` (centres undefined), the Potency entry in [1], in experiment [2], in experiment [3], in experiment [4], in [5] and in [7] was “inactive” each time. In addition, the Potency result in [8], in experiment [10], in experiment [11], in experiment [12], in experiment [15] and in [16] was “inactive” in each case. Also, the Potency result in [20], in [18], in experiment [19] and in [17] was “inactive” in each case. Moreover, the compound was called inactive in experiment [6] and in experiment [9]. Also, the Potency in experiment [13] is 26.6 µM (active).
Turning to `C#CCN1CC(=O)N(COC(=O)C2C(C=C(C)C)C2(C)C)C1=O` (centres undefined), the Potency entry in experiment [1], in [2], in [3], in experiment [4], in experiment [5] and in experiment [7] was “inactive” in each case. The Potency entry in experiment [8], in experiment [10], in experiment [11], in experiment [12], in experiment [13] and in [14] was “inactive” throughout. Also, the Potency entry in experiment [15], in [16], in [20], in experiment [18], in experiment [19] and in experiment [17] was “inactive” each time. Moreover, the compound was classed as inactive in experiment [6] and in experiment [9].
Turning to `CNC1(c2ccccc2Cl)CCCCC1=O` (centres undefined), the Potency result in experiment [1], in experiment [2], in experiment [3], in [4], in [7] and in experiment [8] was “inactive” each time. The Potency result in experiment [10], in experiment [11], in [12], in experiment [13], in experiment [14] and in experiment [15] was “inactive” each time. The Potency entry in [16], in experiment [20], in experiment [18], in experiment [19] and in experiment [17] was “inactive” each time. Moreover, the outcome in [6] and in experiment [9] was inactive.
